Sampled rows, rich in hits. Any-hit rate of the full collection: about 1.4%.
EPAC2 antagonist – qHTS for Antagonist of cAMP-regulated guanine nucleotide exchange factor 2 (EPAC2): primary screen. Potency, µM (top dose mostly 114 µM), most hits filed as inhibitors. EPAC2 GEF exchange of Rap1B-BODIPY-GDP, fluorescence. actives 0.18% (n = 360,000). Rap guanine nucleotide exchange factor 4 (Homo sapiens), Q8WZA2; also: nearly all actives have a fitted effect of over 45% in size
Target sequence (Q8WZA2 whole entry, looked up): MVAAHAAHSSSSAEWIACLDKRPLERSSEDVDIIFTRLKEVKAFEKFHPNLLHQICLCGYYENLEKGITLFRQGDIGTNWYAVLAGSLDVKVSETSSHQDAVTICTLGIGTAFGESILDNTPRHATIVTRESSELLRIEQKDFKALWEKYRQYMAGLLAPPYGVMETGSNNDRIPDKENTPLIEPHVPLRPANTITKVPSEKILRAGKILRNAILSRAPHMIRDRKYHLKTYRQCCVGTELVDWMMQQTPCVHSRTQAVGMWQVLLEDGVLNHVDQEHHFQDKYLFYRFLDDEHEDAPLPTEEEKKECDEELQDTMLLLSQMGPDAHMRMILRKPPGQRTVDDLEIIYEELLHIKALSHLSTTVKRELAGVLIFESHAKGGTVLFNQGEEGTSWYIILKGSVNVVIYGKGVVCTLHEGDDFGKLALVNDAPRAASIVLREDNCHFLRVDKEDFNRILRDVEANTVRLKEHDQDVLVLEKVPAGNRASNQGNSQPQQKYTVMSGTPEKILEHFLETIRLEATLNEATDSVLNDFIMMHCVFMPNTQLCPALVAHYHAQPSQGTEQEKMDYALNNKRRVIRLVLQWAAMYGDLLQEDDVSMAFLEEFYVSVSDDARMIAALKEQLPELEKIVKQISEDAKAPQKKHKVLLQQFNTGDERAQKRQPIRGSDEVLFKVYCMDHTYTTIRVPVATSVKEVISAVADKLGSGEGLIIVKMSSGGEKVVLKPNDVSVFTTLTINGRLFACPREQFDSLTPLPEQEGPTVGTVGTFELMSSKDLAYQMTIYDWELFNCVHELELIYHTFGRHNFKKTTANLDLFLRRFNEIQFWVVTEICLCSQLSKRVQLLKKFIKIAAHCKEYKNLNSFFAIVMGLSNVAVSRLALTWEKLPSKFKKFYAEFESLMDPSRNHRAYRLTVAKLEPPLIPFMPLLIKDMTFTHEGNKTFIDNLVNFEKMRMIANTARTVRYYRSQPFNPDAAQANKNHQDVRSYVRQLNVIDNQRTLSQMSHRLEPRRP
EPAC1 ag – qHTS for Agonist of cAMP-regulated guanine nucleotide exchange factor 3 (EPAC1): primary screen; EPAC1 agonist qHTS, biochemical assay; response scale: 100% = response to 6.5 mM cAMP; Potency, µM (doses to about 154 µM), actives largely listed as activators; actives 0.073% (n = 360,000); AID 720707, 2013; also: nearly all actives have a fitted effect of over 60% in size
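Normalized to 6.5 mM cAMP, activity reflects EPAC1-catalysed release of BODIPY-GDP from Rap1B, followed kinetically over 30 min at 480 nm excitation, 540 nm emission. Reaction contained 100 nM EPAC1, 250 nM Rap1B-BODIPY-GDP, 50 uM GDP.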
BRCA1 expr up – qHTS Assay to Identify Small Molecule Activators of BRCA1 Expression; MCF7-BRCA1-FFLuc reporter, luminescence, 48 h; response scale: scaled: vehicle 0%, 10 µM genistein 100%; Potency, µM (doses to about 46.1 µM), actives largely listed as activators; actives 1.1% (n = 380,000); also: nearly all actives have a fitted effect of over 80% in size
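Luminescence from a BRCA1-driven firefly luciferase in MCF7 cells was read after 48 h compound exposure at 37 C. Data normalized against DMSO and a 10microM genistein activation control, then curve-fitted across the titration.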
EPAC2 ag – qHTS for Agonist of cAMP-regulated guanine nucleotide exchange factor 4 (EPAC2): primary screen; AID 720711, 2013; actives 0.079% (n = 360,000); Rap guanine nucleotide exchange factor 4 (Homo sapiens), Q8WZA2; EPAC2 activation, biochemical qHTS; response scale: 100% = 6.5 mM cAMP response; Potency, µM (doses to about 154 µM), hits mostly activators; also: nearly all actives have a fitted effect of over 50% in size
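Readout is BODIPY fluorescence (480 nm excitation, 540 nm emission), which falls as labeled GDP is exchanged off Rap1B. EPAC2 at 100 nM acted on 250 nM RAP1B-BODIPY-GDP with 50 uM GDP present.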
EPAC1 antag – qHTS for Antagonist of cAMP-regulated guanine nucleotide exchange factor 3 (EPAC1): primary screen. Rap guanine nucleotide exchange factor 3 (Homo sapiens), O95398. EPAC1 GEF assay, Rap1b-BODIPY-GDP exchange fluorescence. Potency, µM (highest dose often 115 µM), most hits filed as inhibitors. actives 0.14% (n = 360,000); also: nearly all actives have a fitted effect of over 50% in size
USP1 inh – Inhibitors of USP1/UAF1: Primary Screen; Ubiquitin carboxyl-terminal hydrolase 1 (Homo sapiens), O94782; recombinant USP1/UAF1, Ub-Rhodamine cleavage fluorescence; Potency, µM (titrated, usually from 57.1 µM), hits mostly inhibitors; actives 0.23% (n = 390,000); also: nearly all actives have a fitted effect of over 60% in size
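Step one: compound is pinned into 1nM USP1/UAF1 in HEPES pH 7.8 buffer with TCEP. Step two: 15 min room-temperature incubation. Step three: Ub-Rho (150nM final) starts cleavage, tracked by fluorescence over six one-minute reads.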
Each line names hits and unclear results; the compound was inactive in the other large screens. Calls follow the shape of the dose curve; as a rule, active = well fitted curve in the direction sought with a large enough effect; inconclusive = small, poorly fitted or top-dose-only effect, or another doubt; inactive = no such curve, though single readings can be large; an effect the other way counts as inactive or inconclusive.

CCCc1cc(C(=O)N/N=C/c2cccn2C)cs1	BRCA1 expr up 7.94µM
Nc1ccn([C@@H]2O[C@H](C(=O)NCc3ccc4c(c3)OCO4)[C@@H](O)[C@H]2O)c(=O)n1	none (no result: USP1 inh)
Nc1ncnc2c1nc(Sc1ccc(Cl)cc1)n2[C@H]1OC2COP(=O)(O)O[C@H]2[C@@H]1O (stereo not given in full)	none (no result: EPAC2 antagonist, EPAC1 ag, EPAC2 ag, EPAC1 antag, USP1 inh)
O=C(NCCc1ccccc1)c1cccc(NC(=O)C2CCCC2)c1	BRCA1 expr up 10µM
O=C(CCl)N(O)c1ccc(C=Cc2ccccc2)cc1	none
CCc1nn2c(=O)cc(COC(=O)c3ccccc3NC(=O)c3ccc(C(C)(C)C)cc3)nc2s1	none (no result: EPAC2 antagonist, EPAC1 ag, BRCA1 expr up, EPAC2 ag, EPAC1 antag)
COc1ccc(-c2nnc(N)s2)cc1	none
O=S(=O)(O)c1ccc(N=NNc2ccc(Br)cc2)cc1	EPAC2 antagonist 44.7µM
O=C(Nc1nnc(C2CCCCC2)s1)c1ccc(Br)s1	BRCA1 expr up 5µM
Cc1cccc(C(=O)NNC(=O)c2cccc(C)c2)c1	none
O=C(Nc1ccc2ccccc2n1)c1ccccc1	none
Cn1/c(=N\NC(=O)c2ccccc2Cl)sc2ccccc21	BRCA1 expr up 11µM
O=C(Cn1cnc2ccccc2c1=O)Nc1ccc2c(c1)OCCO2	BRCA1 expr up 3.2µM
O=c1oc2c(CN3CCOCC3)c(O)ccc2c2ccccc12	BRCA1 expr up 14µM
Cc1cccc2c(=O)c(C(=O)NCc3cccs3)c[nH]c12	BRCA1 expr up 13µM
CS(=O)(=O)N1N=C(c2ccco2)CC1c1ccc(Cl)cc1Cl (stereo not given)	EPAC2 antagonist 10µM
Cc1[nH]n(C(N)=S)c(=O)c1N=Nc1ccc(Br)cc1	BRCA1 expr up 4.47µM
COc1ccc(-c2ccc(NC(=O)c3ccc(Br)o3)cc2)nn1	BRCA1 expr up 4µM
Cc1ccnc(N/C=C(\C#N)c2nc(-c3cccc(Br)c3)cs2)c1	EPAC1 ag inconclusive, USP1 inh 22µM
CCC(=O)Nc1ccc2c(c1)ncn2-c1ccc(C)cc1	BRCA1 expr up 2µM
C/C(=C\C(=O)c1ccc(Cl)cc1)Nc1ccc(N2CCOCC2)cc1	none
C/C(=N\NC(=O)c1csc(C)c1C)c1ccco1	none
Clc1ccc(OCCCN2CCCCC2)c(Br)c1	BRCA1 expr up 10µM
COCCNc1ccc(-c2nc(-c3cccc(C)c3)no2)cc1[N+](=O)[O-]	none (no result: EPAC2 antagonist, EPAC1 ag, EPAC2 ag, EPAC1 antag)
CS(=O)(=O)N1CCN(/[N+]([O-])=N/Oc2ccc([N+](=O)[O-])cc2[N+](=O)[O-])CC1 (tested in a mixture with another compound)	none (no result: EPAC2 antagonist, EPAC1 ag, EPAC2 ag, EPAC1 antag, USP1 inh)
CCOc1ccc2nc(SCc3ccc(OC)cc3)sc2c1	none
S=C(c1ccc(-c2cccc(Cl)c2)o1)N1CCOCC1	BRCA1 expr up 3.5µM
CCC(CO)Nc1ccn2nc(-c3ccccc3)cc2n1 (stereo not given)	BRCA1 expr up 3.5µM (no result: USP1 inh)
Cc1cccc(N(CC(=O)NCC2CCCO2)C(=O)CNS(=O)(=O)c2ccc(Cl)cc2)c1 (stereo not given)	none
Cc1ccc2c(=O)c(C(=O)NCc3cccs3)c[nH]c2c1	BRCA1 expr up 11µM
COc1cccc(NC(=O)C2CCN(S(=O)(=O)c3ccc4[nH]c(=O)oc4c3)CC2)c1	none
Cc1onc(-c2c(Cl)cccc2Cl)c1COC(=O)c1ccc(Cl)cc1	EPAC2 antagonist 3.5µM
COC(=O)c1cc2c(-c3ccccc3)cc3ccccn3c-2c1C(=O)OC	USP1 inh inconclusive
O=C1NN(c2ccccc2)C(=O)/C1=C/c1ccc(Sc2cccc3ccccc23)o1	EPAC1 antag 56µM, USP1 inh inconclusive
CC/C(=N\N=C(/CC)c1ccccc1N)c1ccccc1N	none
COC(=O)Cc1ccc(NC(=O)c2ccc(Br)o2)cc1	BRCA1 expr up 13µM
CC(C)OC(=O)CN1C(=O)S/C(=C/c2ccc(N3CCCCC3)o2)C1=O	USP1 inh inconclusive
CCn1cc(C(=O)N2CCN(c3ccccc3)CC2)c(=O)c2cc(S(=O)(=O)N(C)C)ccc21	none (no result: EPAC2 antagonist, EPAC1 ag, BRCA1 expr up, EPAC2 ag, EPAC1 antag)
Cc1ccc2oc(-c3ccccc3)nc2c1	BRCA1 expr up inconclusive
COc1ccc(NC(=O)CN(C)C(=O)CSCc2ccc(C)cc2)cc1	none
O=C(Nc1cnc2ccccn2c1=O)c1ccc(Cl)cc1	BRCA1 expr up 11µM
CCCOC(=O)c1ccc(NC(=O)c2ccc(Br)o2)cc1	none
CC(=O)c1cccc(NC(=O)c2cc(C(C)C)on2)c1	BRCA1 expr up 3.2µM
CCOC(=O)N/N=C\c1ccc(OC/C=C/c2ccccc2)cc1	BRCA1 expr up 8.9µM
COc1ccc2[nH]c(=O)c(-c3noc(-c4ccccc4)n3)cc2c1	BRCA1 expr up 5.6µM, USP1 inh inconclusive
COc1cccc2cc(-c3nc4ccccc4[nH]3)c(=O)oc12	BRCA1 expr up 3.2µM
Cc1cc(C)c(C(=O)CSc2nnc(N)s2)cc1C	none
Cn1c(=O)n(C)c2cc(/C=C3/SC(=O)N(CC(=O)N4CCOCC4)C3=O)ccc21	none
CN(Cc1nc2ccccc2c(=O)[nH]1)C(=O)C1CC(=O)N(c2cccc3ccccc23)C1 (stereo not given)	none
Cc1cccc(-c2nnc(-c3cccc(NC(=O)Cc4cccs4)c3)o2)c1	BRCA1 expr up 12.6µM
CC(=O)Nc1ccc(C(=O)NCCc2ccccc2)cc1	BRCA1 expr up 13µM
CCCCN(C(=O)c1cnc(C)cn1)c1c(N)n(CCC)c(=O)[nH]c1=O	none
CC(=O)Nc1cnc(/C=C\CCCO)cn1	none (no result: USP1 inh)
Cc1cc(C)n(-c2ccc(C(=O)Nc3ccc4c(c3)OCO4)cc2)n1	BRCA1 expr up inconclusive
COC1=C(OC)C(=O)c2ccccc2C1=O	none (no result: EPAC2 antagonist, EPAC1 ag, EPAC2 ag, EPAC1 antag, USP1 inh)
COc1cccc(C2C3CN(C)CC=C3C(C#N)=C(N)C2(C#N)C#N)c1OC (stereo not given)	USP1 inh inconclusive
